{"source": "the supplement of paper PMC7866885", "about": "“A novel bicyclic 2,4-diaminopyrimidine inhibitor of Streptococcus suis dihydrofolate reductase” (PeerJ, 2021)", "note": "± gives the standard deviation."}
{"system": "Streptococcus suis P1/7", "assay": "percent growth relative to DMSO control; higher = less growth inhibition", "settings": "10 µM; incubation time 18 h", "experimental": "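CLSI broth microdilution: 5x10^4 CFU of Streptococcus suis (strain P1/7 or HE06) incubated with 10 µM Pathogen Box compound in cation-adjusted Mueller Hinton broth, 37 °C, 5% CO2, 18 h. Growth read as OD600 and expressed as percent of the DMSO-treated control (100%); mean ± SD of three independent experiments.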", "units": {"percent growth": "%"}}
{"smiles": "c1csc(-c2cnc3sc(NCC4CCOCC4)nn23)c1", "percent growth": "91.2 ± 16"}
{"smiles": "CC(C)(CN)c1nc(-c2ccc(Cl)c(O)c2)c(-c2ccnc(N)n2)[nH]1", "percent growth": "79.2 ± 20"}
{"smiles": "OCCc1ccc(Nc2nccc(-c3nnc4ccccn34)n2)cc1", "percent growth": "88.5 ± 13"}
{"smiles": "CC[C@@H]([C@H](C)O)n1ncn(-c2ccc(N3CCN(c4ccc(OC[C@@H]5CO[C@@](Cn6cncn6)(c6ccc(F)cc6F)C5)cc4)CC3)cc2)c1=O", "percent growth": "77.5 ± 0.79"}
{"smiles": "CCC(C)NC(=O)c1ccc(NC(=O)C2(c3ccccc3)CCCC2)cc1", "note": "(stereo not given)", "percent growth": "78.1 ± 25"}
{"smiles": "c1coc(CNc2nc(N3CCCCC3)nc3ccccc23)c1", "percent growth": "89 ± 32"}
{"smiles": "NCC(=O)N1CCn2c(nc(-c3ccccc3)c2Nc2ccc3c(c2)OCO3)C1", "percent growth": "71.3 ± 25"}
{"smiles": "CC(C)C(C(=O)Nc1ccc(S(=O)(=O)N(C)C)cc1)c1ccc(Cl)cc1", "note": "(stereo not given)", "percent growth": "86 ± 22"}
{"smiles": "O=C(c1ccc(F)cc1)N(CCNc1ccccc1)c1ccccc1", "percent growth": "122 ± 66"}
{"smiles": "CC(C)=CCC/C(C)=C\\CNCCNC1C2CC3CC(C2)CC1C3", "note": "(stereo not given)", "percent growth": "-0.0282 ± 0.049"}
{"smiles": "COc1cccc(OC)c1C(=O)Nc1ccc(Cl)c(-c2nc3ccccc3s2)c1", "percent growth": "119 ± 45"}
{"smiles": "Cc1nn(C)cc1C(C)Nc1nncc(-c2ccc(C(F)(F)F)cc2)n1", "note": "(stereo not given)", "percent growth": "103 ± 32"}
{"smiles": "COc1cc(NC(C)CCCN)c2ncccc2c1", "note": "(stereo not given)", "percent growth": "127 ± 60"}
{"smiles": "CN1CCCN(C(c2ccccc2)c2ccc(Cl)cc2)CC1", "note": "(stereo not given)", "percent growth": "85.4 ± 14"}
{"smiles": "O=C(Nc1nnc(S)s1)c1cc(Br)ccc1Cl", "percent growth": "79.5 ± 9.2"}
{"smiles": "CC(C)(C)c1cc(C(=O)N2CCN(c3nccnc3C#N)CC2)n(Cc2ccccc2)n1", "percent growth": "91.6 ± 34"}
{"smiles": "CC(=O)Oc1ccccc1C(=O)Nc1ncc([N+](=O)[O-])s1", "percent growth": "35.5 ± 5.8"}
{"smiles": "Cc1cnc(N2CCN[C@@H](Cc3ccccc3)C2)nc1Oc1ccc(-n2ccnc2)cc1", "percent growth": "109 ± 29"}
{"smiles": "CCCNC(=O)N1CCC2(CC1)CC(=O)c1cc(C)ccc1O2", "percent growth": "61.5 ± 9.9"}
{"smiles": "O=C(OCc1ccccc1)N1CCC(c2cc(-c3ccncc3)c(-c3ccc(F)cc3)[nH]2)CC1", "percent growth": "92 ± 13"}
{"smiles": "CC1=NN(c2nc3ccccc3s2)C(=O)C1Cc1cccc2ccccc12", "note": "(stereo not given)", "percent growth": "3.74 ± 3.5"}
{"smiles": "NC(=O)c1cc(-c2ccsc2)ccc1OCCOc1ccccc1", "percent growth": "120 ± 58"}
{"smiles": "CNC(=O)C1Cc2c([nH]c3cc(Cl)ccc23)C2(CCN(CCc3ccccc3)CC2)N1", "note": "(stereo not given)", "percent growth": "77.4 ± 9"}
{"smiles": "CCOC(=O)c1cc(-c2csc(Nc3c(C)cc(C)cc3C)n2)on1", "percent growth": "108 ± 60"}
{"smiles": "Cc1cc(OCC(=O)Nc2ccc(C(C)C)cc2)n(C)c(=O)c1C#N", "percent growth": "79 ± 12"}
{"smiles": "FC(F)(F)c1nnc2ccc(Cl)nn12", "percent growth": "85 ± 18"}
{"smiles": "CO[C@@H](C(=O)N1Cc2[nH]nc(NC(=O)c3ccc(N4CCN(C)CC4)cc3)c2C1)c1ccccc1", "percent growth": "86.3 ± 15"}
{"smiles": "N=C(N)c1ccc(-c2cc(-c3ccccc3)on2)cc1", "percent growth": "106 ± 55"}
{"smiles": "FC(F)(F)c1cc(NCCc2ccccc2)nc(-c2ccccn2)n1", "percent growth": "9.89 ± 17"}
{"smiles": "Nc1nc2ccc(-c3cncc(Oc4ccc(F)cc4)c3)cc2[nH]1", "percent growth": "111 ± 67"}
{"smiles": "COc1cc(C(F)(F)F)nc2ccc(C)c(N)c12", "percent growth": "95.8 ± 24"}
{"smiles": "COCC(C)NC(=O)CSc1ncnc2sc(-c3ccccc3)cc12", "note": "(stereo not given)", "percent growth": "84.8 ± 13"}
{"smiles": "COc1ccc(CCN2CCC(NCc3cccc(N(C)C)c3)CC2)cc1", "percent growth": "67.3 ± 22"}
{"smiles": "COc1ccc(OC)c(NCc2ccc3nc(N)nc(N)c3c2Cl)c1", "percent growth": "2.34 ± 1.3"}
{"smiles": "COc1ccc(-c2onc(C(F)(F)F)c2-c2ccc(Cl)cc2)c(O)c1", "percent growth": "19.4 ± 34"}
{"smiles": "COC(=O)Nc1nc2cc(C(=O)c3ccccc3)ccc2[nH]1", "percent growth": "74.9 ± 28"}
{"smiles": "CCN(CC)C(=O)N1CCN(C)CC1", "percent growth": "91.1 ± 17"}
{"smiles": "CCCCS(=O)(=O)Nc1ccc2cnn(C)c2c1", "percent growth": "73 ± 10"}
{"smiles": "CC(C)N=c1cc2n(-c3ccc(Cl)cc3)c3ccccc3nc-2cc1Nc1ccc(Cl)cc1", "percent growth": "48.2 ± 42"}
{"smiles": "Nc1cccnc1Nc1ccc(Cl)cc1", "percent growth": "101 ± 40"}
